High-throughput results: PubChem, National Center for Advancing Translational Sciences (NCATS)
An excerpt weighted towards active compounds, which were near 19% of everything screened.
TDP1 cell noCPT – qHTS for Inhibitors of human tyrosyl-DNA phosphodiesterase 1 (TDP1): qHTS in cells in absence of CPT | DT40 Tdp1-/- hTDP1 cells, no CPT, ATP luminescence, 48 h | Potency, µM (highest dose often 46.2 µM), for the others: top-dose activity change, negative = growth inhibition, usual class: inhibitors | hit rate 15% among 420,000; also: potency is read from the fitted curve at half-maximal effect; % is scaled to controls: 0 for no effect and ±100 for the full control effect; nearly all actives have a fitted effect of over 55% in size
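Growth of hTDP1-complemented DT40 Tdp1-knockout cells is measured by ATP luminescence after at least 48 hr compound exposure at 37 °C, with DMSO substituting for the 20 nM CPT used in the parallel screen.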
HepG2 tox – qHTS for Inhibitors of TGF-b: Cytotox Counterscreen; HepG2 CAGA-GFP viability, ATP luminescence, 18 h; hit rate 0.76% among 410,000; Potency, µM (doses to about 46.1 µM), inactives show at the highest dose activity change, negative = cytotoxicity, actives largely listed as cytotoxic; AID 588856, 2011; also: potency is read from the fitted curve at half-maximal effect
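HepG2 CAGA-GFP cells (1000/well, DMEM with 1% FBS) received compound, then TGF-beta at 500 pg/mL final, and were incubated 18 hours at 37 degrees C. Viability was read by CellTiter-Glo luminescence. Media-only wells were set as complete cell-killing and DMSO as no toxicity.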
S-ASM inh – Inhibitors of Secretory Acid Sphingomyelinase (S-ASM): qHTS. placental ASM, HMU-PC fluorogenic substrate, 60 min. Potency, µM (top dose mostly 57.5 µM), for inactives: at the top dose activity change, negative = inhibition, most hits filed as inhibitors. hit rate 0.006% among 340,000. AID 504937, 2011; also: potency is read from the fitted curve at half-maximal effect
Target sequence (P17405 47-631 limits assumed): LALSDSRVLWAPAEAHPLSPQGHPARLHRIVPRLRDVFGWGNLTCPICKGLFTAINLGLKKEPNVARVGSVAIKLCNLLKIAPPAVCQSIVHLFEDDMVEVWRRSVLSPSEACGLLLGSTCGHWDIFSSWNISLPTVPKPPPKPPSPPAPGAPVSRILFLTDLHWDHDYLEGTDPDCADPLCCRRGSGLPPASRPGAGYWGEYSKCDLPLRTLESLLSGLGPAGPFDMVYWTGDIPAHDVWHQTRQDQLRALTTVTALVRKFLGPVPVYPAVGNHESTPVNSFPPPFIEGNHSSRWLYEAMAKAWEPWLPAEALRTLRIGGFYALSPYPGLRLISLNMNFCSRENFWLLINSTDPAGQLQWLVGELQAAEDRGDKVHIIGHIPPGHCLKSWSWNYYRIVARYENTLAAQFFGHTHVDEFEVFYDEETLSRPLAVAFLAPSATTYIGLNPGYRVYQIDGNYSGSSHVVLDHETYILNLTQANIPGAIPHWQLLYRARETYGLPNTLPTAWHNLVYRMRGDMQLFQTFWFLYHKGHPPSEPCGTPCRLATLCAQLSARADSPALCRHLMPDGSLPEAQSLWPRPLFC
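Human placenta-derived ASM preincubated with compound 10 min at room temperature, then reacted with 9 uM (final) fluorogenic HMU-PC substrate for 60 min at 37 C. Stop solution raises pH to 10; fluorescence read at Ex 386/Em 447 nm.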
IL1B secr inh – qHTS for Inhibitors of Inflammasome Signaling: IL-1-beta AlphaLISA Primary Screen | hit rate 4.7% among 360,000 | activity change, % at 57.5 µM | THP-1 LPS/ATP IL-1B secretion, AlphaLISA, 16 h; stronger effect = lower value | AID 743279, 2014; in the data active = activity change below about -50%; inconclusive = mostly about -30% to -49%; also: % is scaled to controls: 0 for no effect and ±100 for the full control effect
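THP-1 cells pretreated 1 hr with compounds (up to 57.5 uM final), then stimulated with LPS (250 ng/mL final) plus ATP (1.25 mM final); secreted IL-1B measured by AlphaLISA after 16 hr, decreased signal indicating inhibition.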
TGFb SMAD3 inh – qHTS for Inhibitors of TGF-b; HepG2 CAGA-GFP TGF-b/SMAD3 reporter, GFP fluorescence, 18 h; TGF-beta stimulated, 500 pg/mL final; Potency, µM (highest dose often 46.1 µM), without a hit: at the top dose activity, negative = inhibition, usual class: inhibitors; hit rate 1.2% among 410,000; AID 588855, 2011; also: potency is read from the fitted curve at half-maximal effect; % is scaled to controls: 0 for no effect and ±100 for the full control effect; nearly all actives have a fitted effect of over 65% in size
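First, reporter cells (HEPG2 CAGA-GFP) rested 2 h at 37 degrees C. Next, compounds were pinned in and TGF-beta added to 500 pg/mL final. After 18 h, GFP was imaged per cell and summed per well.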
DT40 TDP1 CPT – qHTS for Inhibitors of human tyrosyl-DNA phosphodiesterase 1 (TDP1): qHTS in cells in presence of CPT | chicken DT40 Tdp1-/-;hTDP1 cells + 20 nM CPT, ATP luminescence, 48 h | Potency, µM (series often up to 46.2 µM), for the others: at the highest dose activity change, negative = growth inhibition, actives largely listed as inhibitors | hit rate 12% among 420,000; also: potency is read from the fitted curve at half-maximal effect; % is scaled to controls: 0 for no effect and ±100 for the full control effect; nearly all actives have a fitted effect of over 55% in size
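Chicken DT40 Tdp1-/- cells stably complemented with human TDP1 were seeded at 400 cells/well in medium containing 20 nM camptothecin, exposed to pin-transferred compounds, and grown at 37 °C for at least 48 hr. Viability was read as ATP luminescence.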
The depositor's hits bear a star; i = inactive; ? = inconclusive; / = no result given; [ ] = dose if it differs, or a comment. Unless noted, calls follow the shape of the dose curve; as a rule, active = well fitted curve in the direction sought with a large enough effect; inconclusive = small, poorly fitted or top-dose-only effect, or another doubt; inactive = no such curve, though single readings can be large; an effect the other way counts as inactive or inconclusive.

SMILES	TDP1 cell noCPT	HepG2 tox	S-ASM inh	IL1B secr inh	TGFb SMAD3 inh	DT40 TDP1 CPT
Cc1ccsc1-c1nc(C(N)=O)c2[nH]c(=O)n(-c3ccc(Cl)cc3)c2n1	4.1µM*	-10%	161%	-21	-6%	5.8µM*
CCCCOc1cccc(C(=O)Nc2ccc(NC(=O)c3ccco3)cc2)c1	-28%	3%	-2%	-1	2%	-10%
O=C(Nc1ccccc1)Nc1ncc(C(F)(F)F)cc1Cl	?	-24%	/	?	-14%	-10%
Cc1ccc(-n2ncc3c(N4CCN(Cc5ccccc5)CC4)ncnc32)cc1Cl	9.2µM*	-2%	/	/	7%	8.2µM*
CN(C)c1ccc(C=NNC(=O)c2cccc3ccccc23)c(Cl)c1	4.1µM*	-5%	47%	35	?	5.2µM*
CC(=O)NC(=S)Nc1ccccc1N1CCCCC1	-15%	-4%	2%	26	-24%	-6%
COc1ccccc1Nc1ncnc2c1cnn2-c1cccc(C)c1	?	2%	-11%	-7	-2%	?
CCOc1ccc(NC(=S)N(CCc2c(C)[nH]c3ccccc23)Cc2ccco2)cc1	?	-29%	-8%	?	?	13µM*
CCCCNC(=O)C1CCN(S(=O)(=O)c2cc(Br)cc3c2N(C(=O)CC)CC3)CC1	-23%	-17%	/	/	-24%	-3%
Cc1ccc(N(CC(=O)Nc2cc(C)ccc2C)S(C)(=O)=O)cc1	-10%	0%	1%	-12	9%	24%
CN(C)c1ccc(/C=C/c2ccnc3ccc(-c4ccccc4)cc23)cc1	14µM*	5%	/	/	14%	?
CC1=C(C(=O)Nc2ccccc2C(=O)N2CCC(C)CC2)SCCO1	-15%	18%	0%	-8	-7%	-22%
C#Cc1ccc(NC(=O)C2(C)CCN2C(=O)CC(c2ccccc2)c2ccccc2)cc1 (stereo unspecified)	?	-4%	/	8	-28%	16µM*
CN(C)c1ccc(CN(C(=O)/C=C/c2ccccc2Cl)C2CCS(=O)(=O)C2)cc1 (stereo unspecified)	21µM*	-14%	-6%	-9	?	?
NC1=NC2OC(CO)C(O)C2O1 (stereo unspecified)	-3%	0%	/	-20	-9%	1%
Cc1c(C(=O)N/N=C/c2ccc(O)c(Br)c2)sc(N)c1C#N	?	-31%	1%	-96*	?	?
COc1ccccc1CN(C)C(=O)c1cccc(S(=O)(=O)N2CCCC2)c1	-10%	6%	4%	11	0%	?
CC(=O)Oc1ccccc1N(C(C)=O)S(=O)(=O)c1ccc(C)cc1	-2%	-1%	8%	0	-5%	-12%
COc1ccccc1CC(=O)Nc1ccc2nc(N3CCC(C)CC3)cc(C)c2c1	?	-7%	/	/	-3%	-21%
CCCNS(=O)(=O)c1cccc(C(=O)OCc2cc(=O)oc3cc(OC)ccc23)c1	1µM*	16%	-6%	31	?	1µM*
COc1ccc(C(=O)N2CCN(CCNC(=O)C(=O)Nc3ccc(Br)cc3)CC2)cc1	?	0%	0%	-7	2%	?
O=C(Oc1coc(CSc2ncccn2)cc1=O)c1cccs1	-8%	-13%	2%	27	-1%	20%
COc1cc(OC)c(C(=O)OCC(=O)Nc2ccc(N3CCOCC3)cc2)cc1OC	-24%	-6%	1%	19	-6%	?
Nc1c2c(nc3ccc(Br)cc13)N(c1ccccc1)CC2	?	-48%	0%	-21	?	?
COC(=O)[C@]12CCCCC=C1N(Cc1ccccc1)C(=O)[C@H](CC(=O)NCCC(C)C)C2	?	/	/	-5	/	?
SMILES	TDP1 cell noCPT	HepG2 tox	S-ASM inh	IL1B secr inh	TGFb SMAD3 inh	DT40 TDP1 CPT
Cc1ccccc1CN(C)C[C@@H]1OCc2cnnn2CCCC(=O)N([C@H](C)CO)C[C@H]1C	11%	1%	/	6	-1%	4%
CC1CCc2c(sc3nc(CN4CCOCC4)nc(Sc4ccccc4)c23)C1 (stereo unspecified)	21µM*	-2%	-10%	-20	-11%	?
O=[N+]([O-])c1ccc(S(=O)(=O)N2CCN(C3CCN(Cc4ccccc4)CC3)CC2)cc1	?	-13%	-1%	-9	1%	-30%
Cn1nccc1C(=O)NC1CCCc2c1cnn2-c1ccc(C(C)(C)C)cc1 (stereo unspecified)	2.9µM*	-32%	/	-3	-4%	2.9µM*
COc1ccc(N(C(=O)COc2c(C)cccc2C)S(=O)(=O)c2ccc(Cl)cc2)cc1	?	-36%	/	/	?	23µM*
O=S(=O)(c1ccc2c(c1)OCCO2)N1CCC(c2nc3ccccc3[nH]2)CC1	?	-19%	-2%	-5	-19%	?
COc1cc(NC(=O)CC(C)S(=O)(=O)c2cc3c4c(c2)CCN4C(=O)CC3)cc(OC)c1 (stereo unspecified)	-9%	-15%	/	/	-12%	-18%
COc1ccc(OC)c(N(C(=O)c2snc(C(N)=O)c2N)C(C(=O)NCc2ccccc2)c2ccc(O)cc2)c1 (stereo unspecified)	?	-34%	299%	-79*	-8%	?
CCN(CC)C(=O)Cn1c(=O)n(CCc2ccccc2)c(=O)c2ccccc21	?	-1%	/	/	26%	?
COc1ccc(NC(=O)Nc2cccc3c2O[C@@H](CN(C)CC2CCCCC2)[C@@H](C)CN([C@H](C)CO)C3=O)cc1	?	-31%	0%	-1	-27%	23µM*
Cc1cccc(C(=O)N2CCN(c3ccc([N+](=O)[O-])c(NCc4ccco4)c3)CC2)c1	21µM*	-1%	?	-8	?	?
N=c1nc2n(cc1F)C1OC(CO)C(O)C1O2 (stereo unspecified)	0.13µM*	-6%	1%	33	-13%	0.13µM*
Cc1cn2c(=O)cc(COc3ccccc3NC(=O)c3ccco3)nc2s1	-13%	2%	/	/	8%	-8%
O=S(=O)(c1cccc(C(F)(F)F)c1)N1CCC(c2nc3ccccc3[nH]2)CC1	23µM*	7%	4%	-18	30%	?
Nc1nn(-c2ccccc2)c(N)c1N=Nc1ccccc1	4.6µM*	2%	-10%	15	?	4.1µM*
Cc1cc(C)c2nc(NC(=O)C3CSC4(C)CCC(=O)N34)sc2c1 (stereo unspecified)	3.7µM*	-49%	-6%	0	?	-45%
